# Experimental data as given in PubChem BioAssay (NCI).
# The panel holds about 83,000 compounds, 20% with a hit somewhere; the sample as a whole holds those more often.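 Growth was measured after 48 h exposure to one concentration of compound in 96-well plates. Values under 10 count as active.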 Values without a mark were called inactive. Calls of active or inactive are those of the source.
# What was measured:
# Test in all cases: NCI-60 one-dose screen, 48 h (100 = growth as untreated, 0 = no growth, -100 = all killed)
# Conditions in all cases: 10 µM unless noted
# SR leukemia = tested on: SR leukemia
# RPMI-8226 leukemia = tested on: RPMI-8226 leukemia
# OVCAR-8 ovarian = tested on: OVCAR-8 ovarian
# OVCAR-5 ovarian = tested on: OVCAR-5 ovarian
# OVCAR-4 ovarian = tested on: OVCAR-4 ovarian
# SK-OV-3 ovarian = tested on: SK-OV-3 ovarian
# IGROV1 ovarian = tested on: IGROV1 ovarian
# OVCAR-3 ovarian = tested on: OVCAR-3 ovarian
# HS 578T breast = tested on: HS 578T breast
# NCI/ADR-RES ovarian = tested on: NCI/ADR-RES ovarian
Structure (SMILES),growth (SR leukemia),growth (RPMI-8226 leukemia),growth (OVCAR-8 ovarian),growth (OVCAR-5 ovarian),growth (OVCAR-4 ovarian),growth (SK-OV-3 ovarian),growth (IGROV1 ovarian),growth (OVCAR-3 ovarian),growth (HS 578T breast),growth (NCI/ADR-RES ovarian)
COc1ccc(OC)c(Nc2nc3nonc3nc2Nc2cc(OC)ccc2OC)c1,79.2%,36.1%,47.8%,92.3%,-27.6% (active),46.1%,95.3%,26%,44.6%,44.8%
CN(C)c1ccc(/C=C2\C=C(c3ccccc3)N(CCc3ccccc3)C2=O)cc1,23.5%,93%,11.7%,98.7%,-11.6% (active),60.9%,70.2%,62.3%,19.1%,48.6%
COc1ccc(N(C)c2nc(Cl)nc3cnn(C)c23)cc1,13.2%,28.2%,12.6%,33%,48.2%,10.6%,23.7%,4.74% (active),37.8%,2.72% (active)
O=[N+]([O-])c1ccccc1C(O)Cc1ccc2ccccc2n1 (stereo unspecified),95.6%,95.1%,97.2%,91.1%,92.8%,84.9%,80.5%,93.2%,98.9%,93%
O=C(NCc1cn(Cc2cccc(Oc3ccccc3)c2)nn1)c1cccnc1NCc1ccc(Cl)cc1,19.3%,-9.55% (active),32.6%,51.5%,43.8%,21.4%,60.1%,2.33% (active),23.8%,0.306% (active)
Clc1ccc(-c2cn(-c3ccccc3)c(-c3ccccc3)n2)cc1,-19.6% (active),-54.6% (active),90.7%,90%,88.1%,102%,48%,80%,102%,93.4%
COc1ccc(-n2nnc(C(=O)NCCc3c[nH]c4ccc(F)cc34)c2C)cc1,82.1%,93.3%,98.6%,101%,107%,89.8%,107%,103%,96.5%,106%
N[C@@H]1CCC[C@H]1NCCCCN1C(=O)c2cccc3cccc(c23)C1=O,18.1%,77.7%,45%,80.9%,47.2%,96.9%,59.9%,69.9%,71.8%,82.4%
CCCCCCCCN(CCCCCCCC)C(=N)c1ccnc2ccccc12,-56.6% (active),-47.7% (active),-66.1% (active),-57.2% (active),-67.1% (active),-27.8% (active),-66.5% (active),-93% (active),-32% (active),-72.5% (active)
N#Cc1c(Oc2ccc([N+](=O)[O-])cc2)nc2sc3cc(Cl)ccc3n2c1=N,92.2%,83.6%,63.4%,120%,53.1%,67.1%,77.7%,107%,41.8%,86%
C=C(Cl)COC(=O)C(C)(C)O,91.2%,99.5%,98.7%,102%,93.3%,97.2%,109%,109%,110%,95.2%
CCNCCNc1cc(-c2ccc(F)cc2)c(C#N)c2nc3ccccc3n12,-23% (active),36.4%,42.2%,89.9%,31%,94.5%,60.4%,0.676% (active),64.2%,55.4%
c1ccc2[nH]c(SSc3nc4ncncc4[nH]3)nc2c1,32.8%,14.6%,23%,44.6%,33.9%,24.1%,43.5%,22.9%,59.7%,26.2%
O=C(c1ccccc1)c1ccc(Cl)c([N+](=O)[O-])c1,-3.1% (active),82.3%,97.8%,99.1%,99.5%,108%,43.6%,75.7%,87.7%,108%
CN(CCC(=O)/C(=C\c1ccccc1)c1ccc(Cl)cc1)Cc1ccccc1,-1.56% (active),-11.3% (active),11.8%,25.2%,89.7%,120%,14.4%,1.15% (active),28.9%,24%
CCOC(=O)c1c(C)[nH]c(C(=O)CCC(=O)OC)c1C,92.5%,95.8%,103%,100%,107%,101%,104%,105%,124%,97.9%
COc1ccc(/C=C2\C=C(c3ccccc3)N(CCc3ccccc3)C2=O)cc1OC,-1.98% (active),70.6%,25.9%,67.2%,-5.49% (active),-30.3% (active),49%,28%,13.1%,31.6%
O=C(CCCCCCCn1cc(-c2cccnc2)nn1)Nc1ccccc1-c1ccccc1,49.2%,30.5%,20%,62.6%,41.7%,61.7%,28.3%,48.8%,66.4%,24.1%
CCN(CC)CCOC(=O)Nc1ccccc1Cl,102%,88.8%,104%,110%,120%,108%,101%,108%,109%,110%
O=C(Nc1cccc2[nH]c(C(F)(F)F)nc12)c1cc(Cl)ccc1Cl,25.3%,14.5%,26.5%,78.1%,23.2%,47.9%,35.8%,21.4%,53.9%,9.82% (active)
CNC(=O)c1cc(Oc2ccc3nc(NC(=O)Nc4cc(C(F)(F)F)cc(C(F)(F)F)c4)sc3c2)ccn1,-27.6% (active),-14.1% (active),-68.2% (active),-26.1% (active),-77.2% (active),-58% (active),-48.5% (active),-76.5% (active),-20.4% (active),-38.2% (active)
CN1CCN(c2ccc3nc(/N=C/c4ccc5sc(-c6ccc([N+](=O)[O-])cc6)nc5c4)sc3c2)CC1,91.9%,101%,99.6%,107%,105%,,114%,112%,114%,104%
CCn1c(Sc2nnc(Nc3ccccc3)s2)nc2c1c(=O)n(C)c(=O)n2C,103%,122%,103%,77.4%,96.5%,,91.4%,110%,99.3%,89.6%
O=C1c2ccccc2C(=O)c2cc(Cn3cc[n+](Cc4ccc5ccccc5c4)c3)ccc21,73.7%,17.2%,89.5%,84.6%,58.7%,105%,29.6%,40.8%,92.6%,104%
CC(=[N-])N1CCC[C@@H](Nc2c3ccccc3nc3ccccc23)C1.[Cl][Pt].[NH-]CCC[NH-],17.1%,30.1%,39.1%,39%,20.4%,,17.2%,3.95% (active),51.7%,85%
CC(=O)c1cc2c(o1)C(=O)c1ccccc1C2=O,1.01% (active),-44% (active),-43.8% (active),-86.1% (active),-96.9% (active),,-66.9% (active),-85.5% (active),-23.7% (active),-13.2% (active)
CC1=NN(c2cccc(Cl)c2)C(=O)/C1=C\c1cn(CC(O)CN2CCCCC2)c2ccccc12 (stereo unspecified),-8.32% (active),34.8%,76.6%,83.9%,75.9%,94.6%,49.8%,57.7%,91.1%,75.3%
